Measured values: PMC7862700, “An all-to-all approach to the identification of sequence-specific readers for epigenetic DNA modifications on cytosine”

Key:
Assay in all cases: DAPPL (digital affinity profiling via proximity ligation, sequencing); 10 mM Tris-HCl pH 7.5, 50 mM NaCl, 1 mM DTT, 4% glycerol, room temperature, 30 min; GST-TFs on glutathione beads, 16-mer random dsDNA library, 0.1% formaldehyde crosslink after washing; high values mean tight binding
Conditions in all cases: protein: recombinant; tags: N-terminal GST; dsDNA, one strand shown
FLI1 = target: T1, FLI1 (Homo sapiens, UniProt Q01543 1-452)
T1 sequence: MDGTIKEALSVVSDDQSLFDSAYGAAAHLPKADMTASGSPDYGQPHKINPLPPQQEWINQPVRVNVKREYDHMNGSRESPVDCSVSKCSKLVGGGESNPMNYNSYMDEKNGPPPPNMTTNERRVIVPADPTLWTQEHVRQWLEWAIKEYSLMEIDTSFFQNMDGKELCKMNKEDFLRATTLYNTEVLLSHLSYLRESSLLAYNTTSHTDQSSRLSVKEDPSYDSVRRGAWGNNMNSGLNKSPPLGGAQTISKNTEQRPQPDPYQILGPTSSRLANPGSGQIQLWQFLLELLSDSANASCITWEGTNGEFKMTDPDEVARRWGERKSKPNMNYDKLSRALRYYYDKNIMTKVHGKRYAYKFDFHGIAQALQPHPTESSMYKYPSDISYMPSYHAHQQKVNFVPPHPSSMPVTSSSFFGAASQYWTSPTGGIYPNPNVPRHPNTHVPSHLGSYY
In short: (§1)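 Binding signal is defined as a hexamer's read frequency for one factor over its frequency for the tag-only sample. To obtain reads, GST-fused human transcription factors were expressed in yeast, captured on glutathione beads, barcoded with DNA and pooled with that sample. Pools met 200 nmole of a 16-mer random double-stranded DNA library in Tris/NaCl/DTT/glycerol buffer for 30 min at room temperature before washing, 0.1% formaldehyde crosslinking, proximity ligation (BsaI/T4 ligase, 1 h, 37 °C), PCR and Illumina NextSeq500 sequencing.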

ELK1 = target: T2, ELK1 (Homo sapiens, UniProt P19419 1-428)
T2 sequence: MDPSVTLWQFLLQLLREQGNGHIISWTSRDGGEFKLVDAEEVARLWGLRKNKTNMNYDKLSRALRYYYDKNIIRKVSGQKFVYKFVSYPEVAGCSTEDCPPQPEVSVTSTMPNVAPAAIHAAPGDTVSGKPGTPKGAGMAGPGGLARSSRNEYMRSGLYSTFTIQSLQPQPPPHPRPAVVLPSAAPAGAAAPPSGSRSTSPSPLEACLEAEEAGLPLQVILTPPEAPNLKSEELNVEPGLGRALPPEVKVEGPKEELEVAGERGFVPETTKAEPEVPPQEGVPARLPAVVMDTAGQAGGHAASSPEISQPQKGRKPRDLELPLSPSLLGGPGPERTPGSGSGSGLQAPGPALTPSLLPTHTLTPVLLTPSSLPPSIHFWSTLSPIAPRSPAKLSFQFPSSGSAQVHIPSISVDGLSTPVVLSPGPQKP
In short: as §1

GABPA = target: T3, GABPA (Homo sapiens, UniProt Q06546 1-454)
T3 sequence: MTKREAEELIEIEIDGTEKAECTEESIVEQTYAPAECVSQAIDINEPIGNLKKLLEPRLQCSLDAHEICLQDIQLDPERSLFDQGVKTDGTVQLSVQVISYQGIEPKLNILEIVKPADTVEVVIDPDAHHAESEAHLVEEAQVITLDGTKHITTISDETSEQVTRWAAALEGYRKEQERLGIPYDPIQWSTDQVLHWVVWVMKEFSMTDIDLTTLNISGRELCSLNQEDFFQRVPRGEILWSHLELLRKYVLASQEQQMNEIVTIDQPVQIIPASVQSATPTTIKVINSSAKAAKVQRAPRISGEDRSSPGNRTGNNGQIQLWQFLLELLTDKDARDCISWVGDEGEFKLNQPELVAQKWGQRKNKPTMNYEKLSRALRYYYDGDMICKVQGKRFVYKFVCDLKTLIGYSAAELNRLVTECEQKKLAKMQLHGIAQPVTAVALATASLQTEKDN
In short: as §1

ERG = target: T4, ERG (Homo sapiens, UniProt P11308 1-479)
T4 sequence: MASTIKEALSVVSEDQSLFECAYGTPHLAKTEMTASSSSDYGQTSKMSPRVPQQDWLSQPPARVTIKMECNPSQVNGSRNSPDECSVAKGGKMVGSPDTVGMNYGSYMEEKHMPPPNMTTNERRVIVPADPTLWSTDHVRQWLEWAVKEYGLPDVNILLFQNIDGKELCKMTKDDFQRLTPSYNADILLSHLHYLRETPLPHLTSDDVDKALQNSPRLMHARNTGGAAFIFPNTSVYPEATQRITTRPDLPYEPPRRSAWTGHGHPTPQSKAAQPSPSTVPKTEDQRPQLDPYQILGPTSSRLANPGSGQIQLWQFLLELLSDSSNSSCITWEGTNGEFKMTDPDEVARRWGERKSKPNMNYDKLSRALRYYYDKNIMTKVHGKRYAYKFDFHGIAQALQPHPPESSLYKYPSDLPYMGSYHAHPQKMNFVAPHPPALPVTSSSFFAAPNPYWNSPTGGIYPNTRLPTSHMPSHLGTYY
In short: as §1

ELF1 = ELF1 (Homo sapiens, UniProt P32519 1-619)
Chain of ELF1 (P32519 whole entry): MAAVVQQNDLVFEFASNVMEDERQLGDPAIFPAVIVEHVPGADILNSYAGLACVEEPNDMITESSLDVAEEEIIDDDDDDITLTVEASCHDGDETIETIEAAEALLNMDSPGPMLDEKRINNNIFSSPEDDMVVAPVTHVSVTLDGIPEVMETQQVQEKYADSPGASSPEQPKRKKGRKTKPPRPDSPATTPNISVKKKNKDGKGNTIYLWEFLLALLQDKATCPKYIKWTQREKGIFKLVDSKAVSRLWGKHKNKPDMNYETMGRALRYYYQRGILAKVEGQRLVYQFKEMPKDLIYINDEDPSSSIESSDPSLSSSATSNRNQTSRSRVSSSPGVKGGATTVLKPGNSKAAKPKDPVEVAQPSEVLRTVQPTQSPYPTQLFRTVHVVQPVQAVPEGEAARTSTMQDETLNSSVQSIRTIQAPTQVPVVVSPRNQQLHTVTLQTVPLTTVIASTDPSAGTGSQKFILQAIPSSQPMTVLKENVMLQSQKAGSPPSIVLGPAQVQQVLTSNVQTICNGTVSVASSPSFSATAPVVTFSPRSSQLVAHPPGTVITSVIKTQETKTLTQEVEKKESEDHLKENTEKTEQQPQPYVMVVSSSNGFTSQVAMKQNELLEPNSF
In short: as §1

EHF = target: T5, EHF (Homo sapiens, UniProt Q9NZC4 1-300)
T5 sequence: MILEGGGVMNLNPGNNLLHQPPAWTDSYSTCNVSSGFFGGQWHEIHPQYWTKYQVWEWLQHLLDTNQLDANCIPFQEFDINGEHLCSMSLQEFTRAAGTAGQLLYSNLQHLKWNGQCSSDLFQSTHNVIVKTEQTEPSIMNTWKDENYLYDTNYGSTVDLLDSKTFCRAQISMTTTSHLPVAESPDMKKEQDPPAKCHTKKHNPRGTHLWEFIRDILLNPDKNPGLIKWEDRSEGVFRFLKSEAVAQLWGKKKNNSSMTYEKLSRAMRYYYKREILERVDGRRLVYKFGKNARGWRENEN
In short: as §1

SPI1 = SPI1 (Homo sapiens, UniProt P17947 1-270)
In short: as §1

ELK3 = target: T6, ELK3 (Homo sapiens, UniProt P41970 1-407)
T6 sequence: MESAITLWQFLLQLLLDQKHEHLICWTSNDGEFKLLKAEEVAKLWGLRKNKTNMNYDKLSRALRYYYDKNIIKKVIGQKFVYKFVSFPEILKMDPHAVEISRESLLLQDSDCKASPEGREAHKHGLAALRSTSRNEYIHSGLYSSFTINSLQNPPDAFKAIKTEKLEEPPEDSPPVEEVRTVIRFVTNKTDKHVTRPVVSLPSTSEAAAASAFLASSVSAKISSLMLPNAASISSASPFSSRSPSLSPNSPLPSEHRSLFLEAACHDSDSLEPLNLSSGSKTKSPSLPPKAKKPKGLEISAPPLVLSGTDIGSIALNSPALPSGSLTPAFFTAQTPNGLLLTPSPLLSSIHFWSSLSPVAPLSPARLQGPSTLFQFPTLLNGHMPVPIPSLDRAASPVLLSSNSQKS
In short: as §1

SPIB = SPIB (Homo sapiens, UniProt Q01892 1-262)
Chain of SPIB (Q01892 whole entry): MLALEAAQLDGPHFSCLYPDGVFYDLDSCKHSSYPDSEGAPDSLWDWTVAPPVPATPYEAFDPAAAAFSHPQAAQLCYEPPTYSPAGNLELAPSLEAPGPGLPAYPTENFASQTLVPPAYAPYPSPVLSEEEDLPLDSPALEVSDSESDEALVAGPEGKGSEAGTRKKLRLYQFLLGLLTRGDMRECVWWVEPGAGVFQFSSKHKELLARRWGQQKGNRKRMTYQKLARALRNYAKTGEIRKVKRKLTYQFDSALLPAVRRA
In short: as §1

With TTACGT the binding signal (FLI1) was 1.19 fold enrichment (6-mer frequency, TF over GST control), the binding signal (ELK1) was 1.09 fold enrichment (6-mer frequency, TF over GST control) and the binding signal (GABPA) was 1.2 fold enrichment (6-mer frequency, TF over GST control). For the same sequence, the binding signal (ERG) was 1.07 fold enrichment (6-mer frequency, TF over GST control), the binding signal (ELF1) was 1.07 fold enrichment (6-mer frequency, TF over GST control) and the binding signal (EHF) was 1.1 fold enrichment (6-mer frequency, TF over GST control). For the same sequence, the binding signal (SPI1) was 1.09 fold enrichment (6-mer frequency, TF over GST control) and the binding signal (ELK3) was 1.05 fold enrichment (6-mer frequency, TF over GST control).

With GCCCCC the binding signal (FLI1) was 1.06 fold enrichment (6-mer frequency, TF over GST control), the binding signal (ELK1) was 1.02 fold enrichment (6-mer frequency, TF over GST control) and the binding signal (GABPA) was 1.15 fold enrichment (6-mer frequency, TF over GST control). For the same sequence, the binding signal (ERG) was 1.03 fold enrichment (6-mer frequency, TF over GST control), the binding signal (ELF1) was 1.15 fold enrichment (6-mer frequency, TF over GST control) and the binding signal (EHF) was 1.13 fold enrichment (6-mer frequency, TF over GST control). For the same sequence, the binding signal (SPI1) was 1.12 fold enrichment (6-mer frequency, TF over GST control) and the binding signal (ELK3) was 1.06 fold enrichment (6-mer frequency, TF over GST control).

For GAAGCT, the binding signal (FLI1) was 1.62 fold enrichment (6-mer frequency, TF over GST control), the binding signal (ELK1) was 1.7 fold enrichment (6-mer frequency, TF over GST control) and the binding signal (GABPA) was 1.52 fold enrichment (6-mer frequency, TF over GST control). The binding signal (ERG) was 1.64 fold enrichment (6-mer frequency, TF over GST control), the binding signal (ELF1) was 1.44 fold enrichment (6-mer frequency, TF over GST control) and the binding signal (EHF) was 1.69 fold enrichment (6-mer frequency, TF over GST control). For the same sequence, the binding signal (SPI1) was 1.63 fold enrichment (6-mer frequency, TF over GST control), the binding signal (SPIB) was 1.64 fold enrichment (6-mer frequency, TF over GST control) and the binding signal (ELK3) was 1.66 fold enrichment (6-mer frequency, TF over GST control).

For ACCCGA, the binding signal (FLI1) was 1.05 fold enrichment (6-mer frequency, TF over GST control), the binding signal (ELK1) was 1.02 fold enrichment (6-mer frequency, TF over GST control) and the binding signal (GABPA) was 1.03 fold enrichment (6-mer frequency, TF over GST control). For the same sequence, the binding signal (ERG) was 1.05 fold enrichment (6-mer frequency, TF over GST control), the binding signal (ELF1) was 1.03 fold enrichment (6-mer frequency, TF over GST control) and the binding signal (EHF) was 1.18 fold enrichment (6-mer frequency, TF over GST control). For the same sequence, the binding signal (SPIB) was 1.14 fold enrichment (6-mer frequency, TF over GST control).

For TAGCAG, the binding signal (FLI1) was 1.07 fold enrichment (6-mer frequency, TF over GST control), the binding signal (ELK1) was 1.08 fold enrichment (6-mer frequency, TF over GST control) and the binding signal (GABPA) was 1.03 fold enrichment (6-mer frequency, TF over GST control). The binding signal (ERG) was 1.11 fold enrichment (6-mer frequency, TF over GST control), the binding signal (ELF1) was 1.09 fold enrichment (6-mer frequency, TF over GST control) and the binding signal (EHF) was 1 fold enrichment (6-mer frequency, TF over GST control). The binding signal (SPI1) was 1 fold enrichment (6-mer frequency, TF over GST control) and the binding signal (ELK3) was 1.19 fold enrichment (6-mer frequency, TF over GST control).

With TTGAGC the binding signal (FLI1) was 1.22 fold enrichment (6-mer frequency, TF over GST control), the binding signal (ELK1) was 1.01 fold enrichment (6-mer frequency, TF over GST control) and the binding signal (GABPA) was 1.17 fold enrichment (6-mer frequency, TF over GST control). For the same sequence, the binding signal (ERG) was 1.12 fold enrichment (6-mer frequency, TF over GST control), the binding signal (ELF1) was 1.02 fold enrichment (6-mer frequency, TF over GST control) and the binding signal (EHF) was 1.06 fold enrichment (6-mer frequency, TF over GST control). For the same sequence, the binding signal (SPIB) was 1.11 fold enrichment (6-mer frequency, TF over GST control).

In the case of GTACTC, the binding signal (FLI1) is reported as 1.06 fold enrichment (6-mer frequency, TF over GST control), the binding signal (ELK1) is reported as 1.09 fold enrichment (6-mer frequency, TF over GST control) and the binding signal (GABPA) is reported as 1.16 fold enrichment (6-mer frequency, TF over GST control). The binding signal (ERG) was 1.09 fold enrichment (6-mer frequency, TF over GST control), the binding signal (ELF1) was 1.16 fold enrichment (6-mer frequency, TF over GST control) and the binding signal (EHF) was 1.08 fold enrichment (6-mer frequency, TF over GST control). For the same sequence, the binding signal (SPI1) was 1.01 fold enrichment (6-mer frequency, TF over GST control) and the binding signal (ELK3) was 1.18 fold enrichment (6-mer frequency, TF over GST control).

With GATAGC the binding signal (FLI1) was 1.11 fold enrichment (6-mer frequency, TF over GST control), the binding signal (ELK1) was 1.1 fold enrichment (6-mer frequency, TF over GST control) and the binding signal (GABPA) was 1.13 fold enrichment (6-mer frequency, TF over GST control). The binding signal (ERG) was 1.02 fold enrichment (6-mer frequency, TF over GST control), the binding signal (ELF1) was 1.02 fold enrichment (6-mer frequency, TF over GST control) and the binding signal (EHF) was 1.1 fold enrichment (6-mer frequency, TF over GST control). The binding signal (SPI1) was 1.05 fold enrichment (6-mer frequency, TF over GST control) and the binding signal (ELK3) was 1.1 fold enrichment (6-mer frequency, TF over GST control).
